Screening data as filed in PubChem.
Compounds with a hit are over-represented: about 3.2% of the library has one in this group of screens.
p53null 39C tox: kills p53 null cells at the nonpermissive temperature; AID 904; H1299 p53-null (neo) cells, 39C, ATPlite viability, 24 h; 55,000 tested, 0.97% active; Potency, µM (highest dose often 46.1 µM), for inactives: at the highest dose activity, negative = cell killing, hits mostly cytotoxic;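 also: 0% = DMSO only and -100% = full killing by 100 µM tamoxifen; nearly all actives have a fitted effect of over 50% in size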
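Temperature-shift cytotoxicity format: compound titrations on p53-null or A138V-expressing H1299 cells held 24 hr at 39C, cell ATP then measured, AC50 from Hill model.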
PMP22 txn prim: modulates PMP22 transcription in S16 Schwann cells | S16 Pmp22-F2sN Schwann cells, FLuc/NLuc coincidence luminescence, 24 h | Potency, µM (titrated, usually from 57.5 µM), for inactives: at the top dose activity change, negative = inhibition, actives largely listed as inhibitors | 43,000 tested, 2% active | AID 1508649; active = clear falling dose curves in both reporters; inconclusive = both reporters move, but less clearly or upward; inactive = either reporter flat; the % is the NLuc reporter signal
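Reporter cells (S16 Pmp22-F2sN, 500–1,000 per well) exposed to compounds for 24 h, 37C, 5% CO2; lysis with FLuc read after 10 min, then Stop&Glo and NLuc read after 10 min.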
S16 F2sN tox: S16 Schwann cell cytotoxicity | Potency, µM (doses to about 57.5 µM), for the others: at the top dose activity change, negative = cytotoxicity, most hits filed as cytotoxic | S16 Pmp22-F2sN Schwann cells viability, CellTiter-Glo, 24 h | 43,000 tested, 0.48% active | AID 1508642; also: nearly all actives have a fitted effect of over 65% in size
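S16 Pmp22-F2sN Schwann cells (500-1,000/well) in phenol-red-free DMEM with 10% FBS received 23 nL compound by pin tool for 24 h at 37 °C. Viability was then read as CellTiter-Glo luminescence after 15 min at room temperature.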
pS6 MEF inh: inhibitors of mTORC1 signaling in Tsc2-/- p53-/- MEF cells; 44,000 tested, 0.78% active; Potency, µM (series often up to 38.3 µM), without a hit: top-dose activity change, negative = inhibition, usual class: inhibitors; Tsc2-/- p53-/- MEF, phospho-rpS6 immunofluorescence/PI, 24 h;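 also: plate controls were DMSO for no effect and rapamycin for full effect; nearly all actives have a fitted effect of over 50% in size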
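Tsc2-/-, p53-/- MEFs (empty-vector stable line) in DMEM + 10% FBS were treated with compounds 24 h at 37 degree Celsius, fixed, and immunostained for phospho-rpS6 (Alexa-488) with propidium iodide counterstain. Laser-scanning cytometry gave % positive cells, normalized against 7.5 nM rapamycin and DMSO.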
p53null 32C tox: kills p53 null cells at the permissive temperature. H1299-neo p53 null cells, ATP luminescence, 24 h, 32C. Potency, µM (highest dose often 46.1 µM), inactives show at the top dose activity change, negative = cytotoxicity, actives largely listed as cytotoxic. 55,000 tested, 0.62% active. AID 903;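 also: 0% = DMSO only and -100% = full killing by 100 µM tamoxifen; nearly all actives have a fitted effect of over 55% in size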
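H1299-neo, 600 cells/well; overnight 37C; cpd up to 46 uM, 24 h at 32C; ATPlite luminescence after 20 min RT; normalized to DMSO (0%) and tamoxifen 100 uM (100% kill); Hill-fit AC50.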
Starred values were filed as active, the others as inactive; ? = inconclusive; . = not tested or not shown; [ ] = another dose, or the depositor's remark. Unless noted, calls follow the shape of the dose curve; as a rule, active = well fitted curve in the direction sought with a large enough effect; inconclusive = small, poorly fitted or top-dose-only effect, or another doubt; inactive = no such curve, though single readings can be large; an effect the other way counts as inactive or inconclusive. Unless noted, % is scaled to controls: 0 for no effect and ±100 for the full control effect; potency is read from the fitted curve at half-maximal effect.

SMILES	p53null 39C tox	PMP22 txn prim	S16 F2sN tox	pS6 MEF inh	p53null 32C tox
COc1ccccc1NC(=O)CSc1nnc2c3ccccc3n(C(C)C)c2n1	38%	?	?	15µM*	32%
O=C(Nc1cccc(C(=O)N2CCCCC2)c1)c1nsc2ccccc12	10µM*	-28%	-3%	1%	?
COc1cccc(CNCCSc2nnnn2C)c1OCc1ccccc1	-24%	?	?	-5%	3%
COc1ccc(NC(=O)c2ccc3c(=O)n4nc(Nc5ccccc5C)sc4nc3c2)cc1	16%	?	11%	-3%	-9%
Fc1ccc(Cc2cn3cc(-c4ccccc4)nc3s2)cc1	2µM*	-21%	15%	2%	4.5µM*
Cc1ccc(-n2nc3c(=O)n(CCCC(=O)NCCc4ccccc4Cl)nc(C)c3c2C)cc1	7%	-18%	-2%	-1%	11%
COc1ccc(C2CC(=O)c3c([nH]c(C(=O)OC4CCC(C)CC4)c3C)C2)cc1OC (stereo not given)	-3%	5%	-1%	0%	-8%
Cc1cnc(NC(=O)CSc2nnc(-c3ccccc3)o2)s1	14µM*	.	.	.	?
CCCCOc1ccc(C(=O)Nc2ccc3c(c2)N(C(C)=O)CCC3)cc1	-4%	-20%	8%	0%	-2%
Cc1ccc(C2c3c(-c4cc(C)ccc4O)n[nH]c3C(=O)N2Cc2ccco2)cc1 (stereo not given)	?	?	?	?	18µM*
COc1ccc(NC(=O)CCN2CCN(c3cccc(Cl)c3)CC2)cc1	-6%	-17%	11%	-2%	-12%
COc1ccc(C2=C(N3CCN(c4cccc(C)c4C)CC3)c3ccccc3C2=O)cc1	-4%	.	.	1%	-8%
COc1ccc(-n2nc3c(N4CCCC(C(=O)NCc5ccc(C)cc5)C4)nnc(C)c3c2C)cc1 (stereo not given)	15%	?	?	-19%	?
O=C(Nc1noc2ccccc12)c1c(F)cccc1F	10µM*	-10%	2%	-2%	?
COc1ccccc1NC(=O)c1c(NCc2ccc(C)o2)sc2c1CCCCC2	20%	14µM*	5%	?	?
COc1ccc(-c2nc3ccccc3o2)cc1NC(=O)CSc1ccc(Cl)cc1	-19%	?	0%	7%	0%
COc1ccc(CNC(=O)C2CCN(c3nc4ccc(C)cc4[nH]3)CC2)cc1	-5%	-2%	0%	13µM*	4%
Cc1c(C(=O)OCCOc2ccccc2)[nH]c2c1C(=O)CC(c1ccccc1)C2 (stereo not given)	?	?	?	?	15%
COc1ccc(S(=O)(=O)NCC(c2ccco2)S(=O)(=O)c2ccc(C)cc2)cc1F (stereo not given)	-2%	?	?	-6%	9%
Cc1ccc(Cl)cc1NC(=O)c1oc2ccc(S(=O)(=O)N3CCCCC3)cc2c1C	11%	-9%	-1%	-10%	-7%
COc1ccc(NC(=O)CCc2c(C)nn(-c3ccc(N4CCCCC4)nn3)c2C)cc1Cl	?	.	.	6%	10µM*
Cc1c(C(=O)OCCOc2ccccc2)[nH]c2c1C(=O)CC(c1ccccc1Cl)C2 (stereo not given)	?	5.3µM*	?	1.3µM*	11%
CCc1ccc(NC(=O)CSc2nc(=O)n(Cc3ccco3)c3c2CCC3)cc1	-15%	?	-6%	-5%	26%
CCCN1CCN(c2ncnc3sc(C(=O)Nc4c(C)cc(C)cc4C)c(C)c23)CC1	-8%	?	25µM*	11%	15%
COc1ccc(OC)c(-c2cc(C(=O)Nc3cnn(Cc4ccc(Cl)cc4Cl)c3)no2)c1	10µM*	.	.	?	?
SMILES	p53null 39C tox	PMP22 txn prim	S16 F2sN tox	pS6 MEF inh	p53null 32C tox
COc1ccc(NC(=O)Cn2c(=O)n(Cc3ccc(C(=O)NCc4ccccc4Cl)cc3)c(=O)c3ccccc32)cc1OC	-19%	-43%	-12%	-4%	4%
COc1ccc(C(=O)NC(c2ccccc2Cl)c2cc(Cl)c3cccnc3c2O)cc1 (stereo not given)	10%	?	3.2µM*	?	?
Oc1cccc(C(Nc2ccccn2)c2ccc3cccnc3c2O)c1Cl (stereo not given)	4µM*	.	.	?	?
Cc1ccccc1OCc1ccc(-c2nc(C#N)c(NCCCN(C)C)o2)o1	-24%	?	?	5.8µM*	9%
CCc1cccc(C)c1NC(=O)Cn1nc(C)n2cccc2c1=O	13µM*	-4%	-3%	?	-3%
COc1cc(OC)cc(-n2c(=O)[nH]c3cc(C(=O)NCCc4ccc(C)cc4)ccc3c2=O)c1	-6%	-1%	-4%	-12%	4%
Cc1ccc(C(=O)Nc2nnc(SCC(=O)N3CCCc4ccccc43)s2)cc1	.	.	.	.	1.3µM*
CCOC(=O)CCn1cnc2onc(-c3cc(OC)ccc3Cl)c2c1=O	6%	-11%	9%	0%	-2%
COc1ccc(-n2ncc3c(NC4CCCC4)ncnc32)cc1	8%	?	?	-18%	5µM*
CN1CCN(CCCNC(=O)Cn2c(-c3cccs3)cc3ccccc32)CC1	-5%	?	12%	-8%	1%
O=C(Nc1ccc2oc(-c3cc(Br)ccc3Cl)nc2c1)c1cc2ccccc2o1	?	?	?	4.1µM*	4%[9.22 µM]
CCOC(=O)c1ccc(NC(=O)c2oc3ccc4c(c3c2C)C(=O)CC(C)(CC)O4)cc1 (stereo not given)	3.2µM*	?	2%	-6%	?
Cc1ccc(S(=O)(=O)Nc2cccc(-c3ccc(N4CCC(C)CC4)nn3)c2)s1	16µM*	.	.	?	13µM*
CCOc1ccc(NC(=O)CCS(=O)(=O)c2ccc(Br)cc2)cc1	-13%	?	-12%	1%	-2%
Cc1ccccc1CS(=O)(=O)c1ncc(Cl)c(C(=O)Nc2nnc(C(C)C)s2)n1	?	7µM*	?	9.3µM*	6%
CCOc1ccc(-c2oc3cc(Cl)ccc3c(=O)c2O)cc1OC	16µM*	?	-11%	?	?
CCCCN(C)CCNC(=O)C1CCN(c2nc3ccc(CC)cc3s2)CC1	3.2µM*	?	?	12µM*	?
Cc1ccccc1OCC(=O)Nc1ccc(S(=O)(=O)Nc2ncccn2)cc1	-14%	-29%	-18%	10%	1%
Cc1cccc(-c2nnn3c2nc(NCCc2ccc(S(N)(=O)=O)cc2)c2ccccc23)c1	-23%	-31%	15%	-1%	?
COc1ccc(NC(=O)CCS(=O)(=O)c2nc(-c3cccs3)cc(C(F)(F)F)n2)cc1OC	103%	?	?	13µM*	36%
Cc1cc(C(=O)Nc2sc3c(c2C#N)CCCC3)no1	11µM*	.	.	.	14µM*
COc1cc(NC(=O)c2cc3ccccn3n2)cc(OC)c1OC	-4%	.	.	-3%	-16%
Cc1oc(-c2cccc(Cl)c2)nc1CN1CCC(C(=O)NCCCN2CCN(c3ccccc3F)CC2)CC1	4%	7.9µM*	?	-17%	-2%
